27 molecules from PubChem BioAssay AID2221 (Broad Institute, 2009) can be followed below.

“And” between values parts separate entries of the source, which are not always exact repeats. Equal values may be shown once. In all, about 290,000 compounds went through this assay and about 2,200 (0.76%) were called active. The sample as a whole holds a higher share of actives than the screen did. Values without a mark were called inactive. Rule as the data show it: active = inhibition above about 30%; inconclusive = no clear call, values can overlap the other calls; inactive = below that.

The assay deals with Protein RecA (Mycobacterium tuberculosis (strain ATCC 25618 / H37Rv)) (UniProt P9WHJ3). As to the kind of experiment: Mtb RecA intein splicing inhibitors, primary screen, biochemical, fluorescence, HTS (AID 2221).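 Also: 0% = vehicle wells and 100% = reference inhibitor control wells.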 The settings on record: cell-free RecA intein splicing, hits give high values, concentration not given here.
Sequence of Protein RecA (Mycobacterium tuberculosis (strain ATCC 25618 / H37Rv)) (P9WHJ3 whole entry, looked up): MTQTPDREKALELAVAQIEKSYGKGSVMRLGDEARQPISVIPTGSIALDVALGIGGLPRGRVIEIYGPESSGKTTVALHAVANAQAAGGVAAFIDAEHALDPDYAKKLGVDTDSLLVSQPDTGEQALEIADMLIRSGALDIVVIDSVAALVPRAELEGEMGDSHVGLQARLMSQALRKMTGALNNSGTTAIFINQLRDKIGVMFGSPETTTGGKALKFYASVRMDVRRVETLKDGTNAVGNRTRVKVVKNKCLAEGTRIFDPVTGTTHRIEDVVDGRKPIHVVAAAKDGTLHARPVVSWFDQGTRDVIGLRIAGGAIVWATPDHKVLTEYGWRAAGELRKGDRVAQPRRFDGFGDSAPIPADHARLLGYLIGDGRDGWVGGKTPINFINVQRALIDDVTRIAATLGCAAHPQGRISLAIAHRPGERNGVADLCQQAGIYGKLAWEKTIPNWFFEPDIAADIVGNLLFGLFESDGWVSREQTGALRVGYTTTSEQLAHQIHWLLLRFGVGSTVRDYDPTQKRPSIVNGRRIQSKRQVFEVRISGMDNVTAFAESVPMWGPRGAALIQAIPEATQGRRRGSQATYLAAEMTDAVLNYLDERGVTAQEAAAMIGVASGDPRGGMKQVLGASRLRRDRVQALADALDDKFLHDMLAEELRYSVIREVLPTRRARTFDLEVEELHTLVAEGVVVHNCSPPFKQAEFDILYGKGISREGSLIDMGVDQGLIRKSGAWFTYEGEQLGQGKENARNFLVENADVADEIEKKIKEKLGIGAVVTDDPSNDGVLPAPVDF
In the case of `CCOC(=O)Nc1sc(C(=O)N(C)C)c(C)c1C(=O)OCC`, the inhibition (as a rule, the drop in the measured response relative to a control, in per cent) was 1.54%.
To `CCOc1ccc(N2CC(C(=O)N/N=C/c3sccc3C)CC2=O)cc1` (configuration not stated) belongs -0.809%; to `CCN(CC)C(=O)CN(c1cccc([N+](=O)[O-])c1)S(=O)(=O)c1ccccc1`, 0.016%; to `COc1ccc(-c2[nH]nc3c2C(c2ccncc2)C(C#N)=C(N)O3)cc1` (configuration not stated), 69.7% (active).
To `CC(=O)Oc1ccc(N(C(C)=O)S(=O)(=O)c2ccc3ccccc3c2)cc1Br` belongs 36.3% (active).
To `CCc1cccc2c3c([nH]c12)C(CC)(CC(=O)O)OCC3` (configuration not stated) belongs -3.9%; to `Cc1ccc(CC2C(=O)N(c3ccc(F)cc3)C(=O)C2C)cc1` (configuration not stated), -0.367%; to `Cc1ccc(-n2nc3c(=O)n(C(C)C(=O)NCc4ccc5c(c4)OCO5)nc(C)c3c2C)cc1` (configuration not stated), 3.2%.
`CC(CO)(CO)NC(=O)c1ccc(=O)[nH]n1`: the inhibition was 0.0563%.
For `Oc1ccc(N=Cc2sc3ccccc3c2Cl)cc1` the value was 34.2% (active).
`Cc1onc(-c2c(Cl)cccc2Cl)c1C(=O)NNC(=O)c1c(-c2c(Cl)cccc2Cl)noc1C`: the inhibition was 0.133%.
For `O=C(Oc1cccc(O)c1)C1CCCCC1` the value was -20.9%; for `CCN(C(=O)CSc1nnnn1-c1ccccc1OC)C1CCS(=O)(=O)C1` (configuration not stated), -4.51%; for `Cc1nc2ccccc2nc1N/N=C/c1ccc(O)cc1O`, 32% (active).
To `COc1ccc(-c2nnc(SCC(=O)c3ccc4c(c3)OCCO4)o2)cc1` belongs 0.107%; to `O=C(C(Cc1ccccc1)n1cccc1)N1CCN(C2CCCCC2)CC1` (configuration not stated), 1.21%.
For `COC(=O)[C@H]1[C@H]2C[C@H]3c4[nH]c5ccccc5c4CCN3C[C@@H]2CC[C@@H]1O` the value was 0.605% and -6.9%; for `CCN=c1sc(C(=O)Nc2ccccc2)c(C)n1CC`, -1.39%; for `COc1ccc(NC(=O)c2cc(-c3cc(OC)c(OC)c(OC)c3)nc3ccccc23)c(OC)c1`, 10.4%.
As to `O=C(C1CCCN(S(=O)(=O)c2ccc([N+](=O)[O-])cc2)C1)N1CCCCC1` (configuration not stated), the inhibition was -2.27%.
To `O=c1[nH]c2ccccc2n2c(-c3ccccc3)nnc12` belongs 33.2% (active); to `O=C1C=CC(=O)N1c1ccc(N2CCCCC2)cc1`, 3.11%.
For `CCC(=C/c1sc2ccc3ccccc3c2[n+]1C)/C=C1\Sc2ccc3ccccc3c2N1C` the value was -0.0609%; for `O=C(O)C1CCCN(CCC=C(c2ccccc2)c2ccccc2)C1` (configuration not stated), -1.43%; for `Cc1oc2cc([N+](=O)[O-])c(O)c([N+](=O)[O-])c2c1C(=O)c1ccc(Br)cc1`, 41.5% (active).
To `O=C(NC1CCc2ccccc21)C12CN(Cc3ccccc3)CC1C(c1cccc([N+](=O)[O-])c1)=NO2` (configuration not stated) belongs 8.13%; to `Cc1c(Cl)cccc1NC(=O)CCC(=O)N/N=C/c1ccco1`, -1.26%.
